An excerpt weighted towards active compounds, which were near 4% of everything screened.
CCHF vOTU inh = CCHFV vOTU protease inhibitors, primary screen, biochemical, Pep-AMC substrate, fluorescence | inhibition, % at 11.5 µM | Crimean-Congo hemorrhagic fever virus L polyprotein viral ovarian tumor (vOTU) protease … | 370,000 compounds, 0.55% hits; in the data active means inhibition above about 30%; further: 0% = vehicle wells with enzyme and 100% = no enzyme wells
GDH-TPI counter-1 = GDH-TPI coupling enzyme inhibitors, primary screen, artefact control for M. tuberculosis FBA inhibitor project, biochemical, absorbance, full deck. GDH-TPI coupled enzyme counterscreen, NADH absorbance. inhibition, % at 4.8 µM. 360,000 compounds, 1.2% hits; in the data active means inhibition above about 30%;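 further: 0% = DMSO wells and 100% = wells lacking the enzyme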
Mtb FBA inh = Mtb FBA enzyme inhibitors, primary screen, biochemical, fluorescence, strain H37Rv. Fructose-bisphosphate aldolase (Mycobacterium tuberculosis (strain ATCC 25618 / H37Rv)), …. purified M. tuberculosis FBA, fluorescence read-out. inhibition, % at 1 µM. 360,000 compounds, 2.3% hits. AID 588726, 2011;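 further: 0% = vehicle and 100% = reference inhibitor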
Target sequence (P9WQA3 whole entry, looked up): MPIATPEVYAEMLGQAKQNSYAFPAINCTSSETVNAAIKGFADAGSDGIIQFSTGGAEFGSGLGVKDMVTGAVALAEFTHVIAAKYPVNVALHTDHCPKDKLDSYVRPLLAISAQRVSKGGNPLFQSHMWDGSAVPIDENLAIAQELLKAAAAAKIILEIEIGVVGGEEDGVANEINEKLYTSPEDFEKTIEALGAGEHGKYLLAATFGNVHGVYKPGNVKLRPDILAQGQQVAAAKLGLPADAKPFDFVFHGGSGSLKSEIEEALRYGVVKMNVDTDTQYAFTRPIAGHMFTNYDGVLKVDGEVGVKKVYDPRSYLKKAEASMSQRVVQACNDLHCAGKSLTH
MazEF act = activators of E. coli MazEF toxin-antitoxin RNase, primary screen, biochemical, fluorescence, uHTS | Endoribonuclease toxin MazF (Escherichia coli (strain K12)), P0AE70 | FAM/BHQ RNA-DNA oligo cleavage fluorescence, 5 h | activation, % at 20 µM | 350,000 compounds, 0.32% hits | AID 504720, 2011; in the data active means activation above about 50%
Target sequence (P0AE70 whole entry, looked up): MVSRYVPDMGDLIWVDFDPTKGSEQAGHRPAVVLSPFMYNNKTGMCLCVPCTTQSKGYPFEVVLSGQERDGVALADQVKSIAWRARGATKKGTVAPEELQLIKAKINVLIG
Mtb betalactam = beta-lactam sensitization of Mtb H37Rv, H37Rv | M. tuberculosis H37Rv growth with meropenem, percent inhibition | inhibition, % at 25 µM | 330,000 compounds, 0.27% hits | AID 434955, 2010; call rule not given here;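 further: growth measured after seven days incubation then overnight dye step; 0% = bacteria only wells and 100% = bacteria with antibiotic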
Mtb FBA confirm = M. tuberculosis aldolase blockers, biochemical, fluorescence, strain H37Rv, confirmation; purified M. tuberculosis FBA, fluorescence read-out; 5,600 compounds, 78% hits; shares compounds with Mtb FBA inh; inhibition, % at 1 µM; AID 651616, 2012;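 further: 0% = vehicle wells and 100% = reference inhibitor wells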
GDH-TPI counter-2 = GDH-TPI coupling enzyme inhibitors, artefact control for M. tuberculosis FBA inhibitor project, biochemical, fluorescence, high throughput; shares compounds with Mtb FBA inh; GDH-TPI coupled enzyme counterscreen; inhibition, % at 1 µM; 5,600 compounds, 81% hits; AID 652141, 2013; in the data active means inhibition above about 10%
* hit, by the source's call; ? = inconclusive; · = no result shown; + = active, no number. Unless noted, no stated cut-off is given here; in the data, active means inhibition above about 27%; inactive means the rest.

SMILES	CCHF vOTU inh	GDH-TPI counter-1	Mtb FBA inh	MazEF act	Mtb betalactam	Mtb FBA confirm	GDH-TPI counter-2
COC(=O)c1ccc(S(=O)(=O)N2CCC(NC(=O)Cc3cccc(C)c3)CC2)cc1	-2	·	·	·	·	·	·
COc1ccccc1N1CCN(C(=O)c2cccc(C(=O)N3CCN(c4ccccc4OC)CC3)c2)CC1	-5	4	1	9	-10	·	·
CCOP(=O)(OCC)c1nc(-c2ccc(F)cc2)oc1NCc1ccccc1	1	3	77*	-27	-2	46*	29*
Cc1cc(OCC(=O)N[C@@H](CSCc2ccccc2)C(=O)O)c2c(C)c(C)c(=O)oc2c1	-8	18	62*	-4	-2	78*	68*
COc1ccc2nc3oc(C(=O)NC4CCN(Cc5ccccc5)CC4)cc3cc2c1	-19	13	32*	3	-4	6	2
Cc1ccc2nc3c(c(N)c2c1)CCN3c1ccccc1	-204	15	29*	10	-5	+	+
CCCCCn1c(NC(=O)c2ccco2)c(C(=O)OCC)c2nc3ccccc3nc21	·	17	54*	-5	4	134*	100*
CCN(CC)c1cc(C)c2cc(NC(=O)CNC(C)=O)ccc2n1	-26	9	49*	0	0	101*	110*
O=C(CSc1nc2scc(-c3ccccc3)c2c(=O)[nH]1)Nc1ccccc1	-1	15	33*	-2	-5	-7	-6
Cc1cc(=O)oc2cc(OC(=O)c3ccccc3)ccc12	-163	4	75*	9	-5	+	+
CCCNC(=O)c1c(N)n(Cc2ccc3c(c2)OCO3)c2nc3ccccc3nc12	·	5	0	-3	-17	·	·
O=C1N2Cc3ccccc3C2CS(=O)(=O)N1Cc1ccccc1 (stereo not given)	0	·	·	·	·	·	·
COc1cc2sc3cc(NCc4ccc(C)o4)ccc3c(=O)c2cc1OC	-16	20	33*	6	23	131*	126*
CCOC(=O)C(C)Sc1nc(-c2ccco2)cc(C(F)(F)F)c1C#N (stereo not given)	-38	3	29*	-2	23	124*	95*
Cc1c(Cl)cccc1NC(=O)c1ccccc1-c1ccccc1C(=O)O	10	10	1	9	0	·	·
Nc1c2ccccc2nc2ccccc12	-103	6	63*	0	72	73*	48*
COc1cc2nc(N3CCN(C(=O)C4COc5ccccc5O4)CC3)nc(N)c2cc1OC (stereo not given)	-57	18	85*	13	12	148*	110*
COC(=O)[C@]12C[C@H](CC(=O)NCCCN3CCCC3=O)C(=O)N(Cc3ccc(Cl)cc3Cl)C1=C[C@H](COCc1ccccc1)O[C@@H]2C	1	·	·	·	·	·	·
Cc1cc(OCC(=O)N2C[C@H]3C[C@@H](C2)c2cccc(=O)n2C3)c2c(C)cc(=O)oc2c1	10	17	34*	0	4	+	+
Cc1cccc(-c2cccc3c4c([nH]c23)[C@@H]2C[C@H](N(C)C(=O)C3CCCCC3)[C@H]([C@H](C)O)CN2CC4)c1	1	·	·	·	·	·	·
O=C(O)Cn1c(-c2ccccc2)nc2ccccc21	7	9	8	-12	-3	·	·
CC(=O)N1CCN(c2cc3c(cc2F)c(=O)c(C(=O)O)cn3C2CC2)CC1	-25	1	30*	8	100	187*	140*
COc1ccc2[nH]c3c(c2c1)CCNC3=O	-34	2	88*	9	-3	44*	36*
COC(=O)c1ccc(C#Cc2ccccc2)o1	-15	3	58*	-1	-1	49*	57*
COc1cccc(C(=O)Nc2cc3c4c(c2)CC(=O)N4CCC3)c1	15	3	0	5	4	·	·
SMILES	CCHF vOTU inh	GDH-TPI counter-1	Mtb FBA inh	MazEF act	Mtb betalactam	Mtb FBA confirm	GDH-TPI counter-2
Cc1cccn2c(=O)c3cc(C(=O)NCCCOC(C)C)sc3nc12	-35	23	103*	7	-2	4	2
CCOC(=O)CNC(=O)C(Cc1ccc2c(c1)OCO2)NC(C)=O (stereo not given)	1	·	·	·	·	·	·
CN(C)S(=O)(=O)c1cccc(NC(=O)COC(=O)c2ccc3ccccc3n2)c1	1	-9	2	0	-1	·	·
O=C(NCCc1c[nH]c2ccccc12)OCc1cn(-c2ccc(F)cc2F)nn1	-2	·	·	·	·	·	·
O=C(Oc1ccc2ccc(=O)oc2c1)C1CCCCC1	-184	8	108*	2	4	+	+
CCCc1c2ccccc2nc2ccccc12	-67	8	50*	5	0	38*	34*
O=C(/C=C/C=C/c1ccccc1)CC1(O)C(=O)N(CCc2ccccc2)c2ccccc21 (stereo not given)	12	17	-1	-7	-10	·	·
CC(C)(C)Nc1c2ccccc2nc2ccccc12	-92	-5	42*	-5	-2	94*	71*
CCCN1C(=O)c2ccccc2NC1c1ccc(OC)cc1OC (stereo not given)	-82	0	81*	-4	9	45*	43*
CCOC(=O)CSc1nc2cc3c(cc2cc1C)OCO3	0	21	-2	-1	6	·	·
CC(=O)Nc1ccc(NC(=O)c2c(-c3ccccc3)noc2C)cn1	1	4	-2	-5	?	·	·
CCOP(=O)(OCC)c1nc(-c2ccccc2)oc1NCc1ccccc1	-26	8	82*	1	10	24	13*
COC(=O)c1cc(C(c2ccccc2O)C2CCCO2)n2cccc(C(C)(C)C)c12 (stereo not given)	-43	·	·	·	·	·	·
CCOc1cc(CN2CCc3c([nH]c4ccccc34)C2)ccc1OC	2	3	-1	3	-4	·	·
CCCN1C(=O)c2ccccc2NC1c1ccc(OC)cc1O (stereo not given)	-52	6	58*	6	-3	2	-8
Cc1ccc(CNC(=O)OC(C)(C)C)c(/C=C/S(=O)(=O)NCCc2ccccc2)c1	26	·	·	·	·	·	·
COc1ccc(OC)c(-n2c(C)ccc2-c2ccc(S(C)(=O)=O)cc2)c1	8	19	91*	-6	-6	87*	97*
COc1ccc(N2C(=O)C(Cl)=C(Nc3ccccc3O)C2=O)cc1	9	-6	-3	7	98	·	·
Cc1ccc2nc(-c3cccc(Cl)c3)c(Cc3cccc(Cl)c3)n2c1	13	·	·	·	·	·	·

Screening data from PubChem BioAssay.
